MOR-DOR ag: agonists of OPRM1-OPRD1 heterodimerization, primary screen, cell-based, luminescence; cells; Mu-type opioid receptor (Homo sapiens) + Delta-type opioid receptor (Homo sapiens), …; activation, % at 9.3 µM; AID 504326, 2011; 0.3% of 340,000 active; in the data active = activation above about 18%;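 note: 0% = vehicle-treated cells and 100% = reference agonist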
Target sequence (P35372 whole entry, looked up): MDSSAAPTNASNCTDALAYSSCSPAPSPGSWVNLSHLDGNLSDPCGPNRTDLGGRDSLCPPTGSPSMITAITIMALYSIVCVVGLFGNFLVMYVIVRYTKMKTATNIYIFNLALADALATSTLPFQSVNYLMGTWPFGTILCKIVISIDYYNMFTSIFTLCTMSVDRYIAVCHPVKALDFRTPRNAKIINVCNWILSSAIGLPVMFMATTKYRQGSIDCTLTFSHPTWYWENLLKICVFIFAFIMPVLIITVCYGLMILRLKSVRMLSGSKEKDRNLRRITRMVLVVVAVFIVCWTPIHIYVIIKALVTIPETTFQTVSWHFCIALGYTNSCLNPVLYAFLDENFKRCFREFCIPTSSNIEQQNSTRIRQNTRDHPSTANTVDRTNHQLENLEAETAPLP
Target sequence (P41143 whole entry, looked up): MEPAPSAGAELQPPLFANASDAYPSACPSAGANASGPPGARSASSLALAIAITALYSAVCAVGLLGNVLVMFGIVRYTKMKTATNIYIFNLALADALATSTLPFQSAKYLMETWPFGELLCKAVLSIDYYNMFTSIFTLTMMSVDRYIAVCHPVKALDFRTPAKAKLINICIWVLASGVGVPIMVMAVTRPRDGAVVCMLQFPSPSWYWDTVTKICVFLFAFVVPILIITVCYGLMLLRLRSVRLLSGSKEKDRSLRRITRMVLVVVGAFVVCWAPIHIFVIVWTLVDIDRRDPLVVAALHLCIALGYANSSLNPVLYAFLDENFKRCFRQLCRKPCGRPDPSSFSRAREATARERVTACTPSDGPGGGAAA
HTR5A ag ctr: HTR5A agonists in luminescence cell assay, primary screen, counter-screen for OPRM1-OPRD1 heterodimer agonist project, full-deck HTS; 5-hydroxytryptamine receptor 5A (Homo sapiens), P47898; cell-based; 0.61% of 340,000 active; activation, % at 9.3 µM; in the data active = activation mostly above about 9.5%, no sharp cut-off; inactive = mostly below about 7.6%;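 note: 0% = cells with vehicle only and 100% = reference agonist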
MOR-DOR inv ag-1: inverse agonists of MOR-DOR heterodimerization, primary screen, cell-based, luminescence; AID 504357, 2011; inhibition, % at 9.3 µM; 0.21% of 340,000 active; cell-based MOR-DOR heterodimer luminescence, inverse agonism; in the data active = inhibition above about 22%, passing the limit was not always enough;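 note: 0% = cells with DMSO and 100% = wells without cells with DMSO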
HTR5A inv ag: HTR5A inverse agonists in luminescence cell assay, primary screen, counter-screen for OPRM1-OPRD1 heterodimer inverse agonist project, full-deck HTS; HTR5A cell line, inverse agonism; inhibition, % at 9.3 µM; 0.083% of 340,000 active; in the data active = inhibition mostly above about 23%, no sharp cut-off; inactive = mostly below about 18%;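 note: 0% = cells with DMSO and 100% = no-cell wells with DMSO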
MOR-DOR inv ag-2: inverse agonists of MOR-DOR heterodimerization, counter-screen for HTR5A inverse agonist project, cell-based, luminescence. shares compounds with HTR5A inv ag. U2OS counter-screen cells, complementation luminescence. inhibition, % at 9.3 µM. 190 tested, under 10 active;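 note: 0% = cells with DMSO and 100% = wells without cells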
HTR5A inv confrm: HTR5A inverse agonists, retest of hits, confirmation, cell-based, luminescence; shares compounds with HTR5A inv ag; HTR5A-expressing cells, inverse agonism; inhibition, % at 9.3 µM; 190 tested, under 10 active;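 note: 0% = cells with DMSO and 100% = no cells with DMSO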
* = called active by the depositor. An excerpt weighted towards active compounds, which were near 1.1% of everything screened. Unless noted, the rule behind the calls is not given here.

For CC(=O)N1CCc2cc(Br)cc(S(=O)(=O)N3CCN(c4ccccn4)CC3)c21 the results were MOR-DOR ag -1, HTR5A ag ctr 1, MOR-DOR inv ag-1 8, HTR5A inv ag 46*, MOR-DOR inv ag-2 -40 and HTR5A inv confrm 8.
For CN(C)c1ccc(/C=C/c2ccc3ccccc3[n+]2C)cc1 the results were MOR-DOR ag -4, HTR5A ag ctr -11, MOR-DOR inv ag-1 23, HTR5A inv ag 29*, MOR-DOR inv ag-2 -2 and HTR5A inv confrm 28.
C/C(=N\NC(=S)NCc1ccccc1)c1ccc2ccccc2c1OC(F)F was read as MOR-DOR ag 2, HTR5A ag ctr -22, MOR-DOR inv ag-1 -11, HTR5A inv ag 54*, MOR-DOR inv ag-2 -24 and HTR5A inv confrm 4.
N#CC(=C1C=CC(=NO)C(Cl)=C1)c1ccc(Cl)cc1 was read as MOR-DOR ag -2, HTR5A ag ctr 0, MOR-DOR inv ag-1 9 and HTR5A inv ag -1.
COc1cccc(/C=N/Nc2nc(Nc3ccccc3)nc(-n3nc(C)cc3C)n2)c1O was read as MOR-DOR ag 1, HTR5A ag ctr -18, MOR-DOR inv ag-1 -4, HTR5A inv ag 40*, MOR-DOR inv ag-2 inactive and HTR5A inv confrm -4.
CCC(=O)Oc1ccc(C(=O)Nc2ccccc2C(=O)NCC(C)C)cc1 was read as MOR-DOR ag -1, HTR5A ag ctr 0, MOR-DOR inv ag-1 6 and HTR5A inv ag 5.
Screening CCCCN(C(=O)c1cc(OC)c(OC)c(OC)c1)C1=CC2CCC(C1)N2C (stereo not given) returned MOR-DOR ag 0, HTR5A ag ctr -2, MOR-DOR inv ag-1 0 and HTR5A inv ag 5.
For COc1ccccc1NCC(=O)c1ccc(Cl)cc1 the results were MOR-DOR ag -3, HTR5A ag ctr 0, MOR-DOR inv ag-1 17 and HTR5A inv ag 1.
`Cc1n[nH]c(=S)n(NC(=O)CC(=O)Nn2c(=S)[nH]nc(C)c2=O)c1=O` gave MOR-DOR ag 3, HTR5A ag ctr -24, MOR-DOR inv ag-1 -17, HTR5A inv ag 65*, MOR-DOR inv ag-2 -85 and HTR5A inv confrm 16.
CCN(CC)C(CNC(=O)CSc1nnnn1-c1ccc(C)c(C)c1)c1ccco1 (stereo not given) was read as MOR-DOR ag 2, HTR5A ag ctr -3, MOR-DOR inv ag-1 -8 and HTR5A inv ag 8.
For Cc1ccc(CCNC(=O)C2CCN(S(=O)(=O)c3cccc4nsnc34)CC2)cc1 the results were MOR-DOR ag 0, HTR5A ag ctr -13, MOR-DOR inv ag-1 -2, HTR5A inv ag 47*, MOR-DOR inv ag-2 0 and HTR5A inv confrm 1.
For Clc1cccc(CN2CCC3CC2c2cc(N4CCCCC4)ccc23)c1 (stereo not given) the results were MOR-DOR ag -1, HTR5A ag ctr -8, MOR-DOR inv ag-1 4, HTR5A inv ag 28*, MOR-DOR inv ag-2 -13 and HTR5A inv confrm -7.
`CC(C)CC1Nc2ncnc(N3CCN(c4ccccn4)CC3)c2N(Cc2ccc(Cl)cc2)C1=O` (stereo not given) gave MOR-DOR ag 3, HTR5A ag ctr 3, MOR-DOR inv ag-1 -16, HTR5A inv ag 40*, MOR-DOR inv ag-2 -27 and HTR5A inv confrm 13.
For COc1ccc(/C=C/C(=O)NC(=S)NNC(=O)c2c(-c3ccccc3)noc2C)cc1 the results were MOR-DOR ag -5, HTR5A ag ctr -12, MOR-DOR inv ag-1 28, HTR5A inv ag 49*, MOR-DOR inv ag-2 -3 and HTR5A inv confrm -1.
Screening CC(C)(C)OC(=O)NCCc1nnc(SCC(N)=O)o1 returned MOR-DOR ag -3, HTR5A ag ctr -5, MOR-DOR inv ag-1 14, HTR5A inv ag 49*, MOR-DOR inv ag-2 -18 and HTR5A inv confrm 4.
Screening Cc1ccc(C)c(C(=O)c2ccccc2NC(=O)c2ccccn2)c1 returned MOR-DOR ag 3, HTR5A ag ctr 2, MOR-DOR inv ag-1 -15 and HTR5A inv ag -8.
`O=S(=O)(NNc1ncc(C(F)(F)F)cc1Cl)c1ccc(F)cc1F` gave MOR-DOR ag 2, HTR5A ag ctr 11, MOR-DOR inv ag-1 -9 and HTR5A inv ag -28.
For CCCN(CC(=O)Nc1ccccc1C)C(=O)c1ccc(N2CCCC(C)C2)c([N+](=O)[O-])c1 (stereo not given) the results were MOR-DOR ag 0, HTR5A ag ctr -1, MOR-DOR inv ag-1 2 and HTR5A inv ag 3.
For O=C(CCC(=O)OCc1cccc([N+](=O)[O-])c1)Nc1ccccc1Cl the results were MOR-DOR ag -4, HTR5A ag ctr -5, MOR-DOR inv ag-1 18 and HTR5A inv ag 11.
O=C(Nc1cccc(C(F)(F)F)c1)c1cc(-c2ccco2)on1 was read as MOR-DOR ag 4, HTR5A ag ctr 4, MOR-DOR inv ag-1 -25 and HTR5A inv ag 3.
Screening CC12CC3CC(C1)CC(C(=O)NNC(=O)c1ccncc1)(C3)C2 returned MOR-DOR ag -2, HTR5A ag ctr -3, MOR-DOR inv ag-1 11 and HTR5A inv ag 12.
CCOC(=O)c1c(-c2ccc(F)cc2)csc1NC(=O)CCN1CCOCC1 was read as MOR-DOR ag 0, HTR5A ag ctr 0, MOR-DOR inv ag-1 2 and HTR5A inv ag -29.
Screening CC(Sc1ncccn1)C(=O)NC1CCCC1 (stereo not given) returned MOR-DOR ag -4, HTR5A ag ctr 9, MOR-DOR inv ag-1 15, HTR5A inv ag 37*, MOR-DOR inv ag-2 -12 and HTR5A inv confrm -87.
Screening CC1CC(C)CN(c2ncc3c(n2)CC(c2ccc(Cl)cc2)CC3=O)C1 (stereo not given) returned MOR-DOR ag -1, HTR5A ag ctr -10, MOR-DOR inv ag-1 4, HTR5A inv ag 32*, MOR-DOR inv ag-2 -13 and HTR5A inv confrm -9.
For COc1ccc(CN2C(=O)C(Cc3ccccc3)Nc3ncnc(N4CCN(c5ccccc5)CC4)c32)cc1 (stereo not given) the results were MOR-DOR ag -9, HTR5A ag ctr -15, MOR-DOR inv ag-1 41, HTR5A inv ag 44*, MOR-DOR inv ag-2 21 and HTR5A inv confrm 55*.
`Cc1onc(C(=O)NCc2ccccn2)c1[N+](=O)[O-]` gave MOR-DOR ag -1, HTR5A ag ctr 2, MOR-DOR inv ag-1 6 and HTR5A inv ag 4.
O=S(=O)(NN=C1CCCCC1)c1ccccc1 was read as MOR-DOR ag -1, HTR5A ag ctr 4, MOR-DOR inv ag-1 7 and HTR5A inv ag -18.

Screening results as filed in PubChem.
